Screening results (PubChem)
The sample as a whole holds a higher share of hits than the screen did.
AmpC no deterg = AmpC beta-lactamase inhibition without detergent. AID 485341. hit rate 0.52% among 330,000. Potency, µM (series often up to 57.1 µM), inactives show at the highest dose activity change, negative = inhibition, hits mostly inhibitors. P00811. AmpC nitrocefin hydrolysis, absorbance 480 nm, 0.0001% Triton;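 also: potency is read from the fitted curve at half-maximal effect; plate controls were no compound for no effect and no enzyme for full effect; nearly all actives have a fitted effect of over 20% in size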
Target sequence (P00811 whole entry, looked up): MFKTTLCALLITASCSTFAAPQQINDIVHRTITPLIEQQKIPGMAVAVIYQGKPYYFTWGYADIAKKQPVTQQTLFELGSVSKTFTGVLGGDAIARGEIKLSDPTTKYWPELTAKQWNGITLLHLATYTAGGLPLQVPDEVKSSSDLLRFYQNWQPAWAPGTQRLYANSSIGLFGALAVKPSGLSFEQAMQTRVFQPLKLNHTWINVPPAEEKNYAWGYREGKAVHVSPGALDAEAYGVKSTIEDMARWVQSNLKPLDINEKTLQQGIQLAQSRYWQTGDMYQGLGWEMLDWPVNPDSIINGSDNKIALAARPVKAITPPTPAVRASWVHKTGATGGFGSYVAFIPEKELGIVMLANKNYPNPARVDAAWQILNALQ
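AmpC (5.3 nM in the dispensed reagent) in 20 mM phosphate pH 7.0 with 0.01% (detergent screen) or 0.0001% Triton X-100 was preincubated with compounds for 15 min at room temperature. Nitrocefin was then added from an 800 uM solution, and hydrolysis was followed at 480 nm.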
AmpC inh detg = AmpC beta-lactamase inhibition with detergent present; P00811; AmpC hydrolysis of nitrocefin, absorbance 480 nm, 0.01% Triton; Potency, µM (top dose mostly 114 µM), inactives show top-dose activity change, negative = inhibition, actives largely listed as inhibitors; hit rate 0.041% among 370,000; AID 485294;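 also: potency is read from the fitted curve at half-maximal effect; 0% = no-compound wells and -100% = no-enzyme wells; nearly all actives have a fitted effect of over 25% in size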
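20 mM phosphate pH 7.0 + 0.01% (detergent screen) or 0.0001% Triton X-100; 5.3 nM AmpC reagent; cpd preinc 15 min RT; nitrocefin (800 uM stock) to start; A480 q20 s × 4 min; Activity was normalised to no-enzyme and no-compound control wells.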
Cycloheximide cs = counter-screen for Shiga toxin inhibitors: cycloheximide protein synthesis inhibition. cell reporter, cycloheximide protein synthesis inhibition counterscreen. max response, %. hit rate 12% among 300,000; in the data active = max response mostly above about 13%, no sharp cut-off; inactive = mostly below about 14%; also: read at 38.3 µM for the half of the compounds with a filed dose; 0% is about no effect
Shiga toxin inh = inhibitors of Shiga toxin in Vero cells; inhibition, % at 38.7 µM; hit rate 9.2% among 290,000; Vero cells, Shiga toxin protein synthesis inhibition reporter; in the data active = inhibition mostly above about 28%, no sharp cut-off; inactive = mostly below about 43%; also: 0% is about no effect
NS1 inh = inhibitors of influenza NS1 protein function; Potency, µM (series often up to 46.1 µM), for inactives: at the top dose activity, positive = more growth; hit rate 0.4% among 270,000; AID 2326; calls by dose curve; also: potency is read from the fitted curve at half-maximal effect; actives are rising curves; nearly all actives have a fitted effect of over 50% in size
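Compounds were scored for reversing the slow growth caused by influenza A NS1 in S. cerevisiae, measured by optical density at 600 nm. Assay medium contained 2% galactose at pH 6.0; NS1-free yeast of the same strain were the positive control.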
* marks the source's active call; other numbers are inactive results; ? = inconclusive; / = no result shown; + = active, no number; [ ] = dose if it differs, or a comment. Unless noted, calls follow the shape of the dose curve; as a rule, active = well fitted curve in the direction sought with a large enough effect; inconclusive = small, poorly fitted or top-dose-only effect, or another doubt; inactive = no such curve, though single readings can be large; an effect the other way counts as inactive or inconclusive.

SMILES | AmpC no deterg | AmpC inh detg | Cycloheximide cs | Shiga toxin inh | NS1 inh
Cc1csc(N/N=C/c2ccc([N+](=O)[O-])cc2)n1 | -58.6% | ? | 31.8* | 67.4* | -11.7%
O=C(N/N=C/C(Br)=C/c1ccccc1)c1cc(-c2ccco2)[nH]n1 | 20µM* | 1.7% | 7.6 | 39.0* | -0.3%
CCOc1ccc(/C=C/c2nc(C#N)c(NCc3ccccc3)o2)cc1 | / | 2.1% | / | / | /
O=C(Nc1nnc(-c2ccccc2)s1)c1ccccc1F | -17.2% | -17.6% | 73.5* | 58.9* | -42.7%
CN(Cc1ccccc1)C(=O)c1ccc(NC(=O)C2=CSCCO2)cc1 | 32.4% | -8.5% | 48.2* | 43.6* | -4.9%
CN1C(=O)c2ccccc2Sc2ccc(NC(=O)COc3ccc(Cl)cc3)cc21 | / | -1.1% | / | / | /
CSc1nnc2c(n1)c(C)nn2-c1ccc(C)cc1 | -23.6% | -9.6% | 19.6* | 23.0 | 14.9%
O=C(COc1ccc(CO)cc1)Nc1ccc(F)cc1 | -19.1% | -5.6% | 15.9* | 26.0 | -5.5%[9.22 µM]
O=C(CNc1cccc2ccccc12)N/N=C/c1ccc([N+](=O)[O-])o1 | -26.5% | -5.2% | 10.4* | 14.4 | -10.4%
O=C(COC(=O)Cc1ccccc1F)Nc1cccc(S(=O)(=O)NC2=NCCCCC2)c1 | -33.2% | 1.1% | 7.8 | -16.7 | /
COCCN=c1scc(-c2ccccc2)n1/N=C/c1c[nH]c2ccccc12 | 26.1% | -11.0% | 16.7* | 29.5 | 18.8%
COC(=O)c1cc(-c2ccc(Br)cc2)on1 | -6.7% | ? | -2.7 | -2.2 | -111.2%
COc1cc(SC)ccc1C(=O)Nc1ncc(C)s1 | 32.7% | 7.1% | -6.6 | 8.9 | /
CC(C)(C)c1ccc(O)c(N=Cc2c(O)ccc3ccccc23)c1 | -32.3% | ? | 3.5 | 9.4 | 9.0%
CN1CCc2nc(N)nc(-c3nc(N)nc4c3CN(C)CC4)c2C1 | / | / | / | / | -0.4%
O=C1c2ccccc2C(=O)N1CCCc1nc(-c2cccnc2)no1 | -18.6% | -7.2% | -4.0 | -5.7 | 11.6%
O=C(C(=O)N1CCCc2ccccc21)N1CCCc2ccccc21 | 3.8% | 9.1% | 0.5 | -10.4 | -13.6%
Cc1ccccc1/C=C1\SC(=S)N(/N=C/c2cc([N+](=O)[O-])ccc2O)C1=O | 28.2µM* | 1.0% | -9.4 | 16.9 | /
COc1cccc2sc(Nc3nc(-c4ccncc4)cs3)nc12 | -19.7% | -0.3% | 11.1 | 25.5 | /
COc1ccc(NC(=O)c2cn(-c3ccccc3)nc2-c2ccc(C)cc2)cc1 | / | 14.5% | / | / | /
O=C(Nc1nnc(S(=O)(=O)N2CCOCC2)s1)c1ccccc1F | -17.9% | -0.8% | 16.8* | 15.1 | 14.3%
CCC(=O)N1CCc2cc(CNC(=O)c3ccc(F)cc3)ccc21 | / | -7.8% | / | / | /
O=C(Nc1nc2ccc(F)cc2s1)C1CCN(S(=O)(=O)c2cc([N+](=O)[O-])ccc2Cl)CC1 | ? | -10.1% | 33.9* | 52.0* | 29.8%
COc1ccc(OC(=O)c2cn(-c3cccc(OC)c3)c(=O)c3ccccc23)cc1 | / | 6.2% | / | / | /
O=C(Cc1cccs1)N=Nc1c(O)[nH]c2ccccc12 | -38.1% | -13.1% | 56.3* | 84.7* | -65.8%
SMILES | AmpC no deterg | AmpC inh detg | Cycloheximide cs | Shiga toxin inh | NS1 inh
O=C(c1ccc(S(=O)(=O)N2CCCCC2)cc1)N1CCCC(C(F)(F)F)C1 (stereo not given) | -2.5% | 0.0% | / | / | /
CCOC(=O)c1c(NC(=O)C(C)Sc2nnc(C)c(=O)[nH]2)sc2c1CCCC2 (stereo not given) | -4.9% | -3.2% | -4.6 | 4.3 | 1.4%
Cc1cccc(Nc2c(-c3ccsc3)nc3nc(C)cc(C)n23)c1 | / | 0.8% | / | / | /
COc1ccc(CC(=O)n2nc(-c3ccc(Cl)cc3)nc2NCc2ccco2)cc1 | -35.9% | -5.8% | 22.5* | 62.9 | -5.7%
CC(C)(C)c1ccc(O)c(N=Cc2cc(Br)ccc2O)c1 | -26.4% | 9.2% | 20.1* | 30.6* | 2.5%
CC(C)Oc1ccc(C(=O)Nc2ccc(N(C)C)cc2)cc1 | -3.4% | ? | 25.3* | 89.9* | -4.1%
CCN(CC)S(=O)(=O)c1ccc2oc(SCC3CN=C(c4ccc(OC)cc4)S3)nc2c1 (stereo not given) | -7.2% | ? | 13.6 | 5.3 | -33.2%
COc1cc(SC)ccc1C(=O)NCCc1ccccc1 | -2.9% | 0.2% | 49.2* | 73.9* | -23.0%
CCOc1ccccc1C(=O)N(Cc1cc(OC)c(OC)c(OC)c1)c1ccccn1 | / | 14.2% | / | / | /
CCCSc1nn2c(=O)c3ccccc3nc2s1 | 1.4% | -6.6% | 39.2* | 66.1* | -58.9%
Cc1cccc(NC(=O)NNC(=O)c2nn(C)cc2Br)c1 | -23.4% | -0.4% | 11.5 | 20.1 | 20.3%
COCCn1c(SCc2ccccc2Cl)nc2c1c(=O)[nH]c(=O)n2C | 12.5% | ? | -2.1 | -11.1 | -13.3%
COc1ccc(NC(=O)Cn2c(=O)n(-c3ccc(CC(=O)NCC4CCCO4)cc3)c(=O)c3ccccc32)c(OC)c1 (stereo not given) | / | 8.2% | / | / | /
COc1cccc(OCc2cc(C(=O)NCc3ccc4c(c3)OCO4)no2)c1 | -28.9% | 0.4% | 43.7* | 47.9* | -18.6%
O=C(COC(=O)COc1ccc(Cl)cc1)NC1CC1 | -18.7% | 5.4% | / | / | /
Cc1ccc(SCCOCCN2CCOCC2)cc1 | 14.6% | -9.0% | 0.4 | 11.4 | 27.3%
O=C(Nc1ccc(Cl)cc1F)C1CC1 | -29.1% | -2.9% | -0.5 | 14.5 | 14.1%
COC(=O)c1cc2sccc2n1Cc1nc(-c2cccc(Br)c2)oc1C | / | 22.1% | / | / | /
O=C1CC(c2ccc(F)cc2)CC(O)=C1C1NCCc2ccccc21 (stereo not given) | -21.5% | -7.8% | 18.7* | 25.0 | 9.0%
COc1ccc(NC(=O)c2ccc3c(c2)OCCO3)cc1OC | -26.9% | -6.6% | 21.7* | 62.1* | 0.4%
Cc1cc(C)nc(Nc2n[nH]c(-c3ccccc3Br)n2)n1 | -9.3% | 1.8% | 47.6* | 110.2* | -12.9%
COc1ccc(/C(C)=N/Nc2ccc(C(=O)O)cc2)c(OC)c1 | -25.9% | -17.9% | 60.9* | 52.8* | 4.1%
CCn1nc(C)c(/C=N/NC(=O)Cn2nc(C)cc2C)c1C | -9.0% | -10.1% | 4.1 | 31.1 | 4.5%
CN1CCN(C(=S)NC(=O)c2ccc(Br)cc2)CC1 | -10.8% | 4.7% | 13.1* | 36.4* | -2.1%
Cc1ccc(CN(C(=O)c2ccc([N+](=O)[O-])cc2)C2CCS(=O)(=O)C2)o1 (stereo not given) | 5.7% | -8.6% | -5.0 | -8.2 | 1.8%
SMILES | AmpC no deterg | AmpC inh detg | Cycloheximide cs | Shiga toxin inh | NS1 inh
CC(C)N(Cc1ccccc1)C(=O)c1ccc2c(c1)OCO2 | -4.2% | -1.0% | -1.0 | -12.5 | 9.5%
O=C(NN=C1CCCC1)c1ccccc1OCc1ccc(Cl)cc1 | -33.3% | 1.6% | 22.6 | 54.4 | 10.3%
O/N=C/c1ccc2ccccc2c1 | -24.0% | -3.4% | 21.2* | 55.7 | -2.9%
N#CCSc1ncccc1-c1nc2ccccc2[nH]1 | -8.1% | -2.3% | 16.7 | 29.9* | -3.3%
O=C1CN(C(=O)NCC(=O)N[C@@H](C(=O)O)c2ccccc2)c2ccccc2N1 | -23.0% | ? | -7.7 | 16.6 | 17.1%
CCCCCn1c(=O)c(C(=O)Nc2cc(C)ccn2)c(O)c2ccccc21 | -18.7% | ? | -1.6 | / | -7.9%
